In PubChem BioAssay AID624086 (Broad Institute, 2012):
Activity calls are given as the source filed them.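 Rule for the calls: active = fitted half-maximal effect concentration at or below the top concentration tested; inactive = the rest.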

Experiment: TCF/LEF reporter activation, dose response, orthogonal assay for GSK3b inhibitor project, cell-based, HEK293T, firefly luciferase, dry powder (AID 624086)
Settings: 24 h; series mostly up to 26 µM

SMILES | outcome
Cc1[nH]nc2c1C(C)C1=C(CC(C)(C)CC1=O)N2 (centres undefined) | inactive
COc1ccccc1C1C2=C(CC(C)(C)CC2=O)Nc2n[nH]c(-c3ccccc3)c21 (centres undefined) | inactive
COc1ccccc1C1C2=C(CC(C)(C)CC2=O)Nc2n[nH]c(C(C)(C)C)c21 (centres undefined) | inactive
Cc1[nH]nc2c1C(c1ccn[nH]1)C1=C(CC(C)(C)CC1=O)N2 (centres undefined) | inactive
Cc1[nH]nc2c1[C@H](c1ccccc1C(F)(F)F)C1=C(CC(C)(C)CC1=O)N2 | inactive
O/N=C/c1cn(-c2ccccc2)nc1-c1ccc(Cl)cc1 | inactive
COc1ccc(-c2nn(-c3ccccc3)cc2C(=O)N(C)C)cc1 | inactive
CC(C)c1ccc(-c2nn(-c3ccccc3)cc2/C=N/O)cc1 | inactive
CC1(C)CC(=O)C2=C(C1)Nc1n[nH]c(C(F)(F)F)c1C2c1c(F)cccc1F (centres undefined) | inactive
COc1ccccc1C1C2=C(CC(C)(C)CC2=O)Nc2ccccc21 (centres undefined) | inactive
COc1cccc(-c2nn(-c3ccccc3)cc2/C=N/O)c1 | inactive
CC1(C)CC(=O)C2=C(C1)Nc1n[nH]c(C(F)(F)F)c1C2c1cc(F)ccc1C(F)(F)F (centres undefined) | inactive
COc1cccc(C2C3=C(CC(C)(C)CC3=O)Nc3n[nH]c(C)c32)c1 (centres undefined) | inactive
Cc1[nH]nc2c1C(c1ccccn1)C1=C(CC(C)(C)CC1=O)N2 (centres undefined) | inactive
